Assay outcomes as filed in PubChem.
IL1B secr inh: qHTS for Inhibitors of Inflammasome Signaling: IL-1-beta AlphaLISA Primary Screen; THP-1 LPS/ATP IL-1B secretion, AlphaLISA, 16 h; stronger effect = lower value; activity change, % at 57.5 µM; actives 4.7% (n = 360,000); in the data active = activity change below about -50%; inconclusive = mostly about -30% to -49%
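THP-1 cells pretreated 1 hr with compounds (up to 57.5 uM final), then stimulated with LPS (250 ng/mL final) plus ATP (1.25 mM final); secreted IL-1B measured by AlphaLISA after 16 hr, decreased signal indicating inhibition.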
TDP1 cell CPT: qHTS for Inhibitors of human tyrosyl-DNA phosphodiesterase 1 (TDP1): qHTS in cells in presence of CPT; chicken DT40 Tdp1-/-;hTDP1 cells + 20 nM CPT, ATP luminescence, 48 h; Potency, µM (series often up to 46.2 µM), most hits filed as inhibitors; actives 12% (n = 420,000); also: nearly all actives have a fitted effect of over 55% in size
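Chicken DT40 Tdp1-/- cells stably complemented with human TDP1 were seeded at 400 cells/well in medium containing 20 nM camptothecin, exposed to pin-transferred compounds, and grown at 37 °C for at least 48 hr. Viability was read as ATP luminescence.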
HT1080NT lethal: qHTS for induction of synthetic lethality in tumor cells producing 2HG: qHTS for the HT-1080-NT fibrosarcoma cell line; Potency, µM (titrated, usually from 46.1 µM), actives largely listed as cytotoxic; HT-1080-NT fibrosarcoma viability, CellTiter-Glo ATP luminescence, 48 h; AID 686970, 2013; actives 1.6% (n = 360,000);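 also: NT is the 2HG producing partner of a matched IDH1 knockdown line; nearly all actives have a fitted effect of over 55% in size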
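Compounds were tested in concentration-response format on HT-1080-NT cells for 48 hours at 37 degrees C. Cell viability came from CellTiter-Glo luminescence; curves were classified by r2, response magnitude and activity.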
TDP1 cell noCPT: qHTS for Inhibitors of human tyrosyl-DNA phosphodiesterase 1 (TDP1): qHTS in cells in absence of CPT | Potency, µM (highest dose often 46.2 µM), most hits filed as inhibitors | DT40 Tdp1-/- hTDP1 cells, no CPT, ATP luminescence, 48 h | actives 15% (n = 420,000); also: nearly all actives have a fitted effect of over 55% in size
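Chicken DT40 Tdp1-/- cells stably complemented with human TDP1 were seeded at 400 cells/well with DMSO in place of 20 nM camptothecin. After compound pinning, cells grew at least 48 hr at 37 °C; viability read by CellTiter-Glo luminescence.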
HT1080 IDH1KD tx: qHTS for induction of synthetic lethality in tumor cells producing 2HG: qHTS for the HT-1080-IDH1KD cell line | HT-1080 IDH1 knockdown viability, ATP luminescence, 48 h | actives 2% (n = 360,000) | Potency, µM (top dose mostly 46.1 µM), usual class: cytotoxic | AID 686971, 2013
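Viability of IDH1-knockdown HT-1080 fibrosarcoma cells was assessed by CellTiter-Glo after 48 h at 37 °C with titrated compound; concentration-effect curves were classified by fit quality and response size.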
A number is an active result; - = inactive; ? = inconclusive; . = no result given; [ ] = remark or other dose. A selection: hits, their analogues and other compounds. The true share with any hit is near 19%. Unless noted, calls follow the shape of the dose curve; as a rule, active = well fitted curve in the direction sought with a large enough effect; inconclusive = small, poorly fitted or top-dose-only effect, or another doubt; inactive = no such curve, though single readings can be large; an effect the other way counts as inactive or inconclusive.

SMILES | IL1B secr inh | TDP1 cell CPT | HT1080NT lethal | TDP1 cell noCPT | HT1080 IDH1KD tx
COc1ccccc1CNC(=O)CSc1nc2ccccc2c(=O)n1CCCN1CCOCC1 | - | - | - | - | -
COc1cccc(C2CC(=O)Nc3cc4c(cc32)OCO4)c1OC(C)C (stereo not drawn) | . | 20.6µM | . | ? | .
COc1cc2ccccc2cc1C(=O)Nc1cccc(-c2nc3cc(C)c(C)cc3o2)c1 | . | ? | . | 15µM | .
COc1ccc(N2CCN(C(=O)COC(=O)CNC(=O)c3ccccc3)CC2)cc1 | - | - | - | - | -
CSc1ccc(/C=C(/NC(=O)c2ccc(C)cc2)C(=O)Nc2cccc(C)c2)cc1 | - | 7.31µM | - | 7.31µM | -
C[N+](C)(C)CC(=O)N/N=C/c1c2ccccc2cc2ccccc12 | - | - | - | - | -
COC(=O)c1ccc(NC(=O)CC2C(=O)N(c3cccc(OC)c3)C(=O)N2C(C)C)cc1 (stereo not drawn) | . | - | . | - | .
CCOc1ccc(NC(=O)c2ccc(-c3nc(COc4ccccc4)c(C)o3)cc2)cc1 | . | - | . | - | .
CN(C)CCCN(C(=O)c1ccc(C(=O)c2ccccc2)cc1)c1nc2ccc(F)cc2s1 | - | ? | - | ? | -
N#CCC(=O)Nc1ccc(C(=O)OCC(=O)c2ccc3c(c2)OCO3)cc1 | ? | - | - | - | ?
COc1ccc(C(C(=O)NCc2ccccc2)N(C(=O)Cn2nnc3ccccc32)c2ccc(F)cc2)cc1 (stereo not drawn) | . | ? | . | 15µM | .
O=C(NCCc1ccc(Cl)cc1)c1ccc(CSCc2ccccc2Cl)o1 | . | 15µM | . | 16µM | .
c1cncc(CNc2ncnc3ccc(-c4ccoc4)cc23)c1 | . | 10µM | . | ? | .
O=C(O)/C=C1\NC(=O)c2ccccc21 | - | - | - | - | -
CNc1snc(C)c1C(=O)OC(C)C(=O)Nc1ccccc1 (stereo not drawn) | - | ? | - | ? | -
COc1ccc(Cl)cc1NC(=O)Cn1c(=O)c(-c2ccccc2NC(C)=O)nc2ccccc21 | . | 13µM | . | 15µM | .
CN(C)c1ccc(C(C(=O)NCc2ccccc2)N(Cc2cccnc2)C(=O)c2snc(C(N)=O)c2N)cc1 (stereo not drawn) | - | 21µM | - | 16µM | -
C=CCNc1nc(C(F)(F)F)nc2c1nnn2Cc1ccccc1Cl | - | ? | - | ? | -
O=[N+]([O-])c1ccc(N/N=C/c2cccc(O)c2)cc1 | -88 | ? | ? | 21µM | ?
N#Cc1ccccc1-c1cncnc1NCc1cccnc1 | . | - | . | - | .
O=C(NC1CCN(Cc2ccccc2)CC1)C1CCN(S(=O)(=O)c2ccc(Cl)cc2)CC1 | - | ? | - | 16µM | -
Cc1ccc(-c2nnc(NCc3nc4ccccc4[nH]3)c3ccccc23)cc1S(=O)(=O)N(C)C | - | 10.3µM | - | 23.1µM | -
N#Cc1c(NC(=O)COC(=O)c2nccnc2N)sc2c1CCCC2 | - | - | - | - | -
Cc1cccc(NC(=O)c2cccc([N+](=O)[O-])c2O)c1C | - | 16µM | ? | 13µM | ?
CC1CN(c2nc(Nc3ccccc3F)nc(N)c2[N+](=O)[O-])CC(C)O1 (stereo not drawn) | - | ? | - | ? | -
SMILES | IL1B secr inh | TDP1 cell CPT | HT1080NT lethal | TDP1 cell noCPT | HT1080 IDH1KD tx
CN(c1cccc(NC(=O)c2cccc([N+](=O)[O-])c2)c1)S(C)(=O)=O | - | - | - | - | -
CCOc1ccc(NS(=O)(=O)c2cc(OC)ccc2OC)cc1 | - | - | - | ? | ?
CCCn1c(CN(Cc2ccccc2)Cc2ccccc2)nc2c1c(=O)n(C)c(=O)n2C | - | 23µM | - | 15µM | -
CC1(C)CCC(=NNC(N)=S)CC1 | - | ? | - | 29µM | -
Cc1cccc(NC(c2ccc(O)cc2)c2ccc3ccc(C)nc3c2O)n1 (stereo not drawn) | -71.1 | 23.1µM | - | 16.4µM | -
COc1cc(C)c(NC(=O)c2cc(C3CC3)nc3c2cnn3C(C)C)cc1OC | - | ? | - | 16µM | -
COc1ccc(Cl)cc1S(=O)(=O)N1CCC(C(=O)NCCC2=CCCCC2)CC1 | - | 23µM | - | ? | -
